Sampled rows, rich in hits. Any-hit rate of the full collection: about 3.6%.
BoNT-A LC inh2: inhibitors of Botulinum neurotoxin A light chain protease; multiplex microsphere protease substrate cleavage, flow cytometry; inhibition, % at 10 µM; 360,000 tested, 0.17% active; AID 588499
Autofluor counter: flagged as autofluorescent in microsphere protease counterscreen. fluorescence intensity (test concentration not listed). compound autofluorescence counterscreen, microsphere flow cytometry; hits give high values. AID 624483. 360,000 tested, 3.1% active; in the data active = fluorescence intensity above about 16000; inconclusive = no clear call, values can overlap the other calls
BoNT-F LC inh: blocks Botulinum neurotoxin F light chain protease; inhibition, % at 10 µM; 360,000 tested, 0.22% active; Multiplex microsphere protease cleavage assay, flow cytometry; in the data active = inhibition above about 35%, passing the limit was not always enough; inconclusive = no clear call, values can overlap the other calls
MazEF act: MazEF (E. coli) toxin RNase activation | P0AE70 | FAM/BHQ RNA-DNA oligo cleavage fluorescence, 5 h | activation, % at 20 µM | 350,000 tested, 0.32% active; in the data active = activation above about 50%
Target sequence (P0AE70 whole entry, looked up): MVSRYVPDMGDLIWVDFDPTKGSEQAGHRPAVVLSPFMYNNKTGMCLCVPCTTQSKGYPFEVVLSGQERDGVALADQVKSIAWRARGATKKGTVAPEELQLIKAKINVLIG
Anthrax LF inh2: anthrax lethal factor protease inhibition; multiplex microsphere protease cleavage assay, LF; inhibition, % at 10 µM; 360,000 tested, 0.12% active; P15917; AID 588501
Each line names hits and unclear results; the compound was inactive in the other large screens. Cut-off read from the data, not from the text of the source, unless noted: active = inhibition above about 30%; inconclusive = no clear call, values can overlap the other calls; inactive = below that.

O=C(COc1ccc(S(=O)(=O)N2CCCC2)cc1Cl)NC1CCCC1	Autofluor counter 20890
Cc1ccc(S(=O)(=O)Cc2ccc(C(=O)N3CCC4(CC3)OCCO4)o2)cc1	Autofluor counter 20005
COCCn1c(SCC(=O)Nc2ccc3c(c2)OCCO3)nnc1-c1ccncc1	none
CCSc1nnc(NC(=O)c2cc(C)on2)s1	none
CCCC(=O)Nc1cc(-c2nn(C)c(=O)c3ccccc23)ccc1OC	BoNT-A LC inh2 inconclusive, Autofluor counter inconclusive, Anthrax LF inh2 inconclusive
CC1(CCC#N)N=C(SCCC#N)N(c2ccccc2)C1=O (stereo not given)	BoNT-A LC inh2 inconclusive, Autofluor counter 23294
COc1ccc(CC(=O)NCc2ccccc2Cl)cc1S(=O)(=O)N1CCOCC1	Autofluor counter 23297
CCOC(=O)CSC1=NC(=O)/C(=C/c2ccc(Br)cc2)S1	none
CCOC(=O)c1ccc(NC(=O)N(CC)CC)cc1	BoNT-A LC inh2 inconclusive, Autofluor counter 20244
N#C/C(=C\c1ccccc1[N+](=O)[O-])C(=O)NC1CCCCC1	MazEF act 423
CC1=Nc2ccccc2/C1=C\c1nc(-c2ccc(C(F)(F)F)cc2)oc1O	Autofluor counter 17953, MazEF act 57
CCc1cccc(OCCCN2C(=O)NC(C)(C)C2=O)c1	Autofluor counter 22570
CCOc1ccccc1NC(=O)c1ccc(NC(=O)c2ccco2)cc1	none
OCC1(CCc2ccccc2)CCN(Cc2cccn2-c2cccnc2)CC1	none
C/C(=N\NC(=O)Cc1ccc(Cl)cc1)c1ccc(F)cc1	BoNT-F LC inh 35
CN(C)c1ccc(NC(=O)CSc2nnc(-c3cccs3)n2Cc2ccco2)cc1	BoNT-A LC inh2 inconclusive, Autofluor counter 22600
CCc1cc(CNC(=O)C2CCC(=O)N(Cc3cccc(F)c3)C2)on1 (stereo not given)	none
CCOC(=O)c1ccc(NC(=O)Nc2cc(C)on2)cc1	Autofluor counter 16267
O=[N+]([O-])c1c(NCCO)cc(N2CCCCCC2)c2nonc12	BoNT-F LC inh inconclusive, Anthrax LF inh2 100
Cc1cc(C)c(C#N)c(N2CCN(Cc3ccc4c(c3)OCO4)CC2)n1	BoNT-F LC inh inconclusive
Cc1ccccc1S(=O)(=O)Cc1ccc(C(=O)NCCCN2CCCC2)o1	none
CCOC(=O)c1c(C)c(C(=O)NCCCOC)c(C)n1C	BoNT-A LC inh2 inconclusive, Autofluor counter 20527
Cc1cc(Cn2nc(C(=O)NCc3cccc(C(F)(F)F)c3)cc2-c2ccccc2)on1	none
Cc1cccc(OCc2nnc(SCC(=O)N(C(C)C)C(C)C)n2Cc2ccco2)c1C	Autofluor counter 16236
CCOC(=O)CCP(=O)(O)C(C)(O)c1ccccc1 (stereo not given)	Autofluor counter 18987
COc1cccc(NS(=O)(=O)c2ccc(S(=O)(=O)N3CCOCC3)cc2)c1	Autofluor counter 17066
CC(C)c1cccc(C(C)C)c1NC(=O)c1ccc(-c2cc(Cl)ccc2Cl)o1	none (no result: MazEF act)
Cn1nc(-c2ccc(N3CCOCC3)c(NS(=O)(=O)c3ccccc3)c2)c2ccccc2c1=O	Autofluor counter 22480
COc1ccc(Nc2nc(N3CCCC3)c3ccccc3n2)cc1	none
CC(=O)Nc1cc(-c2nn(C)c(=O)c3ccccc23)ccc1N1CCCCC1	Autofluor counter 16582
CC(C)C(NC(=O)c1ccc(S(=O)(=O)N2CCOCC2)cc1)c1nc2ccccc2[nH]1 (stereo not given)	Autofluor counter 22568
Cc1ccc(N(Cc2ccccc2)C(=O)c2ccc(S(=O)(=O)N3CCOCC3)cc2)cc1	Autofluor counter 27784
Cc1ccccc1OCCCN1CCCC1	BoNT-A LC inh2 inconclusive, Autofluor counter 17560
Cc1ccc(-c2nn3c(C)nnc3c3ccccc23)cc1S(=O)(=O)NCCN1CCOCC1	Autofluor counter 22118
CCCCCn1nc(-c2ccccc2)c2nc3ccccc3nc21	none
Cc1ccn(CCNC(=O)C2CCC(=O)N(Cc3ccc(Cl)cc3)C2)n1 (stereo not given)	none
Cc1cc(C)cc(N(CC(=O)NC2CCCCC2)C(=O)CCCC(=O)Nc2ccccn2)c1	none
Cn1cnc2nc[nH]c2c1=O	none
CCc1ccc2nc3c(c(C(=O)O)c2c1)CCC3	Autofluor counter 22313
O=C1N/C(=C\c2ccsc2)C(=O)N1Cc1ccc(F)cc1	none
CC(=O)c1cccc(OCCN2C(=O)NC(C)(C)C2=O)c1	none
CCOC(=O)COc1ccc2ccccc2c1/C=C/[N+](=O)[O-]	none
Cc1ccc(-n2nc(-c3ccco3)cc2C(=O)O)c(C)c1	none
Cc1cc(S(=O)(=O)Nc2cccc(C(=O)O)c2)c(C)c(S(=O)(=O)c2ccc(Cl)cc2)c1	none
Cc1ccc(C(=O)N/C(=C\c2ccc3c(c2)OCO3)C(=O)Nc2ccc(C(=O)O)cc2)cc1	none
COc1cc(/C=N/NC(=O)c2ccccn2)ccc1OC(=O)c1cccs1	none (no result: BoNT-A LC inh2, Autofluor counter, BoNT-F LC inh, Anthrax LF inh2)
COc1ccc(NC(=O)c2ocnc2C)cc1OC	none
Cc1cc(C(=O)CSc2nnc(-c3ccccc3F)o2)c(C)n1Cc1cccs1	Autofluor counter 20558
CN(c1ccccc1)C(c1ccc(F)cc1)c1nnnn1CC1CCCO1 (stereo not given)	Autofluor counter 16681
C[C@H](CO)N1C[C@H](C)[C@@H](CN(C)C(=O)Nc2cccc(F)c2)Oc2ncc(Br)cc2C1=O	none
COC(=O)c1cc(Br)ccc1-c1ccc(/C=N/n2nnnc2N)o1	MazEF act 54
O=C(CCNC(=O)N1CC(=O)Nc2ccccc21)NCc1ccccc1	none
CC1(C)OC(=O)C2=C(C[C@@H](CCc3ccccc3)O[C@@H]2c2ccc(Cl)cc2)O1	none (no result: MazEF act)
COc1ccc(C(=O)NC(C)CCn2cccn2)cc1OC1CCN(C(C)C)CC1 (stereo not given)	none
CCN1CCN(C2=CC3=CC(=C(C#N)C#N)CCC3CC2)CC1 (stereo not given)	Autofluor counter 30604, BoNT-F LC inh 48, MazEF act active
CCCN1CCN(C(=O)c2ccc(F)c(S(=O)(=O)N3CCOCC3)c2)CC1	none
CC(C)c1[nH]nc2c1C(c1cccnc1)C(C#N)=C(N)O2 (stereo not given)	Autofluor counter 19924
O=C(COc1ccc2c(-c3ccccc3)cc(=O)oc2c1)N1C[C@H]2C[C@@H](C1)c1cccc(=O)n1C2	none (no result: MazEF act)
Cc1cc(C(C)(C)C)cc(S(=O)(=O)Nc2cccc(C(=O)O)c2)c1C	Autofluor counter 20337
CCOC(=O)c1cccc(NC(=O)Cn2cnc3c2c(=O)n(C)c(=O)n3C)c1	BoNT-A LC inh2 inconclusive, Autofluor counter 20236
O=C(N/N=C\c1ccc(-c2ccc([N+](=O)[O-])cc2)o1)c1ccc2c(c1)OCO2	MazEF act 86.3
CCC(=O)Nc1cc(-c2nn(C)c(=O)c3ccccc23)ccc1OC	Autofluor counter 21426
COc1ccccc1NC(=O)c1ccccc1NC(=O)c1cc(Cl)ccc1NC(=O)c1ccco1	BoNT-A LC inh2 inconclusive, Autofluor counter 21221
Cc1c(Br)c([N+](=O)[O-])nn1CC(=O)Nc1ccc(Cc2ccncc2)cc1	none
COc1ccc(N2CCN(C(=O)CSc3ncnc4scc(-c5ccc(C)cc5)c34)CC2)cc1	Autofluor counter inconclusive
Cc1cc(C(=O)CSc2nncn2C)c(C)n1-c1ccccc1	MazEF act 57
COc1cc(S(=O)(=O)Nc2cccc(C(=O)O)c2)c(OC)cc1Cl	BoNT-A LC inh2 inconclusive, Autofluor counter 20274

Source: PubChem
